Source: PubChem BioAssay AID1259240 (Keith Lab, Institute of Cancer Science, University of …, 2017)
Activity calls are given as the source filed them. Rule as the data show it: active = fold change mostly below about -2 (no sharp cut-off); inactive = mostly above about -1.8.

Assay: modulation of TERT promoter-driven luciferase – cell-based, luciferase reporter, human, primary screen (AID 1259240)
Conditions: A2780 TERT promoter luciferase reporter, 16 h; at 20 µM, fold versus average of vehicle-only wells

Q: For `CCOC(=O)N1CCC(Nc2ccc3nncn3n2)CC1`, which fold change is on record?
A: -1.14 (inactive)

Q: For `CC(CC(=O)NCCc1c[nH]c2ccccc12)CC1=NS(=O)(=O)c2ccccc2N1` (stereo not given), which fold change is on record?
A: -1.46 (inactive)

Q: Which fold change does the source give for `CCOc1cc(C2c3c(oc4ccc(F)cc4c3=O)C(=O)N2Cc2ccc(F)cc2)ccc1O` (stereo not given) here?
A: -3.2 (active)

Q: With `COC(=O)c1ccc(-c2nn(C)c(=O)c3ccccc23)cc1` as the compound, how does the fold change read?
A: -1.09 (inactive)

Q: Which fold change does the source give for `CCOC(=O)CSc1nc(SCC(=O)OCC)c2c3c([nH]c2n1)CCCC3` here?
A: 1.35 (inactive)

Q: For `CC(C)SC1=NSC2=NC(=O)/C(=C\c3ccco3)C(=N)N21`, which fold change is on record?
A: 1.5 (inactive)

Q: Which fold change does the source give for `COc1ccc(S(=O)(=O)N2N=C(c3ccc(NS(C)(=O)=O)cc3)CC2c2ccco2)cc1` (stereo not given) here?
A: 1.12 (inactive)

Q: With `COc1ccc(-c2nc3s/c(=C\c4cc(OC)c(OC)c(OC)c4)c(=O)n3n2)cc1OC` as the compound, how does the fold change read?
A: 1.65 (inactive)

Q: Which fold change does the source give for `CCS(=O)(=O)Nc1ccc(C2=NN(S(C)(=O)=O)C(c3ccco3)C2)cc1` (stereo not given) here?
A: -1.18 (inactive)

Q: With `CC1=CSC2=NC(=O)/C(=C\c3coc4ccccc4c3=O)C(=N)N12` as the compound, how does the fold change read?
A: -1.1 (inactive)

Q: For `CCOc1ccc2c(c1)CN(Cc1ccc(Cl)cc1)CO2`, which fold change is on record?
A: -1.71 (inactive)

Q: With `COCCn1c(SCC(=O)Nc2nnc(C)s2)nc2c(c1=O)SC(C)C2` (stereo not given) as the compound, how does the fold change read?
A: 1.17 (inactive)

Q: With `COc1ccc(S(=O)(=O)n2nc(-c3ccc(Cl)cc3)cc2N)cc1OC` as the compound, how does the fold change read?
A: 1.41 (inactive)

Q: With `Cc1cc2c(cc1C)NC(c1nc3ccccc3[nH]1)C1=C(CC(C)(C)CC1=O)N2` (stereo not given) as the compound, how does the fold change read?
A: -1.29 (inactive)

Q: For `CCOC(=O)N1CCC(Nc2c(N3CCN(c4ccc(C(C)=O)cc4)CC3)c(=O)c2=O)CC1`, which fold change is on record?
A: -1.1 (inactive)

Q: With `Cn1c2ccccc2c2cnn(CC(=O)NCCc3c[nH]c4ccccc34)c(=O)c21` as the compound, how does the fold change read?
A: 1.23 (inactive)

Q: For `CC1=CC2=NC(=O)/C(=C\c3cc(C)n(-c4ccccc4F)c3C)C(=N)N2O1`, which fold change is on record?
A: -1.81 (inactive)

Q: Which fold change does the source give for `COc1ccccc1-c1c(C)nn2c(N(C)CCC#N)cc(C)nc12` here?
A: -1.5 (inactive)

Q: For `C=CCn1c(NCCN(CC)CC)nc2c1c(=O)[nH]c(=O)n2C`, which fold change is on record?
A: 1.22 (inactive)

Q: For `c1coc(CSc2nc3ccccc3n3cnnc23)c1`, which fold change is on record?
A: 1.16 (inactive)

Q: For `Cc1cc(C(=O)NC2CCCCC2)on1`, which fold change is on record?
A: 1.39 (inactive)

Q: Which fold change does the source give for `COc1ccc(-c2cc(C(F)(F)F)nc(SCCC(=O)N3CCN4CCCC4C3)n2)cc1` (stereo not given) here?
A: -1.73 (inactive)

Q: Which fold change does the source give for `CN(C)CCN1C(=O)C(=O)/C(=C(\O)c2ccc(F)cc2)C12C(=O)N(C)c1ccccc12` (stereo not given) here?
A: -1.34 (inactive)

Q: With `O=C(CSc1nc2sc3c(c2c(=O)[nH]1)CCCC3)N1CCOCC1` as the compound, how does the fold change read?
A: -4.39 (active)

Q: Which fold change does the source give for `CCOC(=O)C1CCCN(c2c(NCCN(C)C)c(=O)c2=O)C1` (stereo not given) here?
A: 1.36 (inactive)

Q: With `CCC(=O)OCCNc1cc(N2CCCC2)c2noc3c2c1C(=O)c1ccccc1-3` as the compound, how does the fold change read?
A: 2.08 (active)

Q: With `COc1cc2c(cc1OC)C(c1ccc(C)c(Br)c1)CC(=O)N2` (stereo not given) as the compound, how does the fold change read?
A: -1.04 (inactive)

Q: With `CCOC(=O)C1CCCN(c2c(N3CCC(N4CCCCC4)CC3)c(=O)c2=O)C1` (stereo not given) as the compound, how does the fold change read?
A: -1.11 (inactive)

Q: Which fold change does the source give for `C=CCn1c(Oc2ccccc2Cl)nc2c1c(=O)n(C)c(=O)n2C` here?
A: -2.84 (active)

Q: With `c1ccc(COc2ccc(Oc3nc(N4CCOCC4)nc(N4CCOCC4)n3)nn2)cc1` as the compound, how does the fold change read?
A: -1.03 (inactive)

Q: With `Cc1ccc(NC(=O)Nc2ccc3c(c2)N(C)C(=O)CS3)c(C)c1` as the compound, how does the fold change read?
A: -1.06 (inactive)

Q: For `O=C1C2CCCCC2C(=O)N1c1nc2nc(-c3ccccc3)cc(=O)n2[nH]1` (stereo not given), which fold change is on record?
A: 1.17 (inactive)

Q: With `O=C(NC1CCCCC1)c1cccc(NC2=NC3CS(=O)(=O)CC3S2)c1` (stereo not given) as the compound, how does the fold change read?
A: -1.15 (inactive)

Q: Which fold change does the source give for `Cn1c(=O)c2c(SCC(=O)Nc3ccc4c(c3)OCO4)nc(-c3ccco3)nc2n(C)c1=O` here?
A: 1.03 (inactive)

Q: With `Brc1c(C[n+]2ccccc2)nc2ccccn12` as the compound, how does the fold change read?
A: -1.91 (inactive)

Q: For `O=C(Cn1c(=O)oc2cc(S(=O)(=O)NC3CCCC3)ccc21)N1CCCC1`, which fold change is on record?
A: -1.19 (inactive)

Q: Which fold change does the source give for `Cc1cc(Oc2ccccc2)nc(SCC(N)=O)n1` here?
A: 1.5 (inactive)

Q: With `COc1cc(OC)c(NC(=O)Nc2cc3sccc3n2C)cc1Cl` as the compound, how does the fold change read?
A: 1.13 (inactive)

Q: With `CC1(C)CC(=O)c2sc(NC(=O)Cc3ccc(Br)cc3)nc2C1` as the compound, how does the fold change read?
A: -3.4 (active)

Q: Which fold change does the source give for `O=C(CSc1nncc2ccccc12)Nc1ccccc1` here?
A: 1.07 (inactive)
